# Data published in PubChem BioAssay (NCI).
# Compounds without any hit were thinned out: in the full panel of roughly 79,000, 15% have a hit. Unmarked numbers belong to inactive results. The source made the active and inactive calls. Cut-off read from the data, not from the text of the source: active = growth inhibition above about 70%; inactive = the rest.
# What was measured:
# [1] = NCI Yeast Anticancer Drug Screen. Data for the rad52 strain (AID 147);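 note: 0% = growth of vehicle-treated control cultures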; details: S. cerevisiae rad52 mutant growth inhibition, stronger effect = higher value
# In short: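 Genetically altered yeast (DNA damage repair defect) treated with compound; inhibition calculated relative to vehicle.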
# [2] = NCI Yeast Anticancer Drug Screen. Data for the wt1 strain (AID 149);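 note: 0% = growth of vehicle-treated wt1 cultures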; details: S. cerevisiae wt1 strain (SPY 50644) growth inhibition, stronger effect = higher value
# In short: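 Compounds are added to wt1 yeast cultures. Growth is then measured. Inhibition is expressed relative to vehicle-treated controls.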
# [3] = NCI Yeast Anticancer Drug Screen. Data for the rad50EPP+ strain (AID 151);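 note: 0% = growth of vehicle-treated control cultures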; details: S. cerevisiae rad50 mutant strain, stronger effect = higher value
# In short: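 Strain rad50EPP+; compound exposure; % growth inhibition vs vehicle.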
# [4] = NCI Yeast Anticancer Drug Screen. Data for the mgt1 strain (AID 153); details: S. cerevisiae mgt1 mutant growth inhibition, stronger effect = higher value
# In short: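 Read-out: yeast growth inhibition vs vehicle control. Strain mgt1, drawn from a panel altered in DNA damage repair or cell cycle control.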
# [5] = NCI Yeast Anticancer Drug Screen. Data for the rad50 strain (AID 155);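 note: 0% = growth of vehicle-only cultures of the same strain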; details: S. cerevisiae rad50 strain growth inhibition, stronger effect = higher value
# In short: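 Inhibition values express reduced yeast growth in compound-treated cultures relative to vehicle-treated controls.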
# [6] = NCI Yeast Anticancer Drug Screen. Data for the mec2-1 strain (AID 157); details: S. cerevisiae mec2-1 strain, stronger effect = higher value
# In short: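 Cells of the genetically defined mec2-1 yeast strain are incubated with test compound. Inhibition of growth is calculated against vehicle-treated controls.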
# [7] = NCI Yeast Anticancer Drug Screen. Data for the rad14 strain (AID 159);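 note: 0% = growth of vehicle-treated control cultures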; details: S. cerevisiae rad14 strain growth inhibition, stronger effect = higher value
# In short: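 A mutant yeast strain defective in DNA damage repair is treated with compound; inhibition of its growth is scored against untreated, vehicle-exposed cultures.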
# [8] = NCI Yeast Anticancer Drug Screen. Data for the sgs1 mgt1 strain (AID 161);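 note: 0% = growth of cultures given vehicle only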; details: S. cerevisiae sgs1 mgt1 strain, stronger effect = higher value
# In short: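 Mutant yeast exposed to compound; growth scored against vehicle-only wells.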
# [9] = NCI Yeast Anticancer Drug Screen. Data for the CLN2oe strain (AID 163);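 note: 0% = growth of vehicle-only control cultures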; details: S. cerevisiae CLN2oe strain, stronger effect = higher value
# In short: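 Strain altered in cell-cycle control, incubated with compound; growth compared to solvent-treated controls.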
# [10] = NCI Yeast Anticancer Drug Screen. Data for the cln2 rad14 strain (AID 165);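 note: 0% = growth equal to vehicle treated cultures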; details: S. cerevisiae cln2 rad14 strain, stronger effect = higher value
# In short: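 The screen exposed genetically defined yeast (cln2 rad14) to test compounds and scored growth inhibition relative to vehicle-treated controls.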
# [11] = NCI Yeast Anticancer Drug Screen. Data for the bub3 strain (AID 167); details: S. cerevisiae bub3 mutant strain, stronger effect = higher value
# In short: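 Steps: expose the mutant yeast strain to compound; grow alongside vehicle-treated cultures; measure growth; express inhibition against the vehicle cultures.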
# [12] = NCI Yeast Anticancer Drug Screen. Data for the mlh1 strain (AID 171);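 note: 0% = growth of vehicle-treated control cultures of the same strain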; details: S. cerevisiae mlh1 strain growth inhibition, stronger effect = higher value
# In short: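 Yeast screen: mutant strain plus compound, growth scored against vehicle control wells.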
# [13] = NCI Yeast Anticancer Drug Screen. Data for the sgs1 strain (AID 173);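 note: 0% = growth of vehicle-only control cultures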; details: S. cerevisiae sgs1 mutant, stronger effect = higher value
# In short: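 Inhibition of yeast growth served as the measure. The mutant strain was treated with each compound, and growth was normalised to cultures receiving vehicle alone.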
# [14] = NCI Yeast Anticancer Drug Screen. Data for the mlh1 rad18 strain (AID 175); details: S. cerevisiae mlh1 rad18 strain growth inhibition, stronger effect = higher value
# In short: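 Compound-treated yeast growth, normalised to vehicle controls. Strain bears defined DNA repair mutations.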
# [15] = NCI Yeast Anticancer Drug Screen. Data for the rad18 strain (AID 177); details: S. cerevisiae rad18 mutant growth inhibition, stronger effect = higher value
# In short: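 Inhibition values reflect reduced yeast growth compared with vehicle-treated controls, using a strain engineered with a DNA damage repair defect.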
# [16] = NCI Yeast Anticancer Drug Screen. Data for the wt2 strain (AID 169);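 note: 0% = growth of vehicle-treated yeast cultures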; details: S. cerevisiae wt2 strain growth inhibition, stronger effect = higher value
# In short: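 Steps: yeast strain treated with compound; growth recorded; inhibition calculated relative to cultures given vehicle alone.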
# [17] = at 5.0 µM (retest, dose inferred, filed as 0.5)
# [18] = at 50.0 µM (retest, dose inferred, filed as 5.0)
smiles,measurement,setting,value
COc1cc(/C=N/Nc2nnc3c4ccccc4c4ncccc4c3n2)cc(OC)c1OC,growth inhibition,[1]; at 1.2 µM,40%
same,growth inhibition,[1]; at 3.7 µM,51%
same,growth inhibition,[1]; at 11.0 µM,81% (active)
same,growth inhibition,[1]; at 33.0 µM,74% (active)
same,growth inhibition,[1]; at 100.0 µM,89% (active)
same,growth inhibition,[2]; at 1.2 µM,-22%
same,growth inhibition,[2]; at 3.7 µM,-1%
same,growth inhibition,[2]; at 11.0 µM,-1%
same,growth inhibition,[2]; at 33.0 µM,4%
same,growth inhibition,[2]; at 100.0 µM,9%
same,growth inhibition,[3]; at 1.2 µM,20%
same,growth inhibition,[3]; at 3.7 µM,36%
same,growth inhibition,[3]; at 11.0 µM,58%
same,growth inhibition,[3]; at 33.0 µM,80% (active)
same,growth inhibition,[3]; at 100.0 µM,84% (active)
same,growth inhibition,[4]; at 1.2 µM,0%
same,growth inhibition,[4]; at 3.7 µM,1%
same,growth inhibition,[4]; at 11.0 µM,3%
same,growth inhibition,[4]; at 33.0 µM,5%
same,growth inhibition,[4]; at 100.0 µM,6%
same,growth inhibition,[5]; at 1.2 µM,18%
same,growth inhibition,[5]; at 3.7 µM,36%
same,growth inhibition,[5]; [17],4%
same,growth inhibition,[5]; at 11.0 µM,66%
same,growth inhibition,[5]; at 33.0 µM,81% (active)
same,growth inhibition,[5]; [18],62%
same,growth inhibition,[5]; at 50.0 µM,93% (active)
same,growth inhibition,[5]; at 100.0 µM,86% (active)
same,growth inhibition,[6]; at 1.2 µM,15%
same,growth inhibition,[6]; at 3.7 µM,1%
same,growth inhibition,[6]; [17],-2%
same,growth inhibition,[6]; at 11.0 µM,3%
same,growth inhibition,[6]; at 33.0 µM,9%
same,growth inhibition,[6]; [18],-5%
same,growth inhibition,[6]; at 50.0 µM,22.1%
same,growth inhibition,[6]; at 100.0 µM,11%
same,growth inhibition,[7]; at 1.2 µM,-1%
same,growth inhibition,[7]; at 3.7 µM,2%
same,growth inhibition,[7]; at 11.0 µM,5%
same,growth inhibition,[7]; at 33.0 µM,8%
same,growth inhibition,[7]; at 100.0 µM,14%
same,growth inhibition,[8]; [17],-5%
same,growth inhibition,[8]; [18],-2%
same,growth inhibition,[8]; at 50.0 µM,34%
same,growth inhibition,[9]; at 1.2 µM,-8%
same,growth inhibition,[9]; at 3.7 µM,-2%
same,growth inhibition,[9]; at 11.0 µM,-2%
same,growth inhibition,[9]; at 33.0 µM,-3%
same,growth inhibition,[9]; at 100.0 µM,1%
same,growth inhibition,[10]; [17],-7%
same,growth inhibition,[10]; [18],-6%
same,growth inhibition,[10]; at 50.0 µM,47.8%
same,growth inhibition,[11]; at 1.2 µM,-1%
same,growth inhibition,[11]; at 3.7 µM,-1%
same,growth inhibition,[11]; [17],1%
same,growth inhibition,[11]; at 11.0 µM,-4%
same,growth inhibition,[11]; at 33.0 µM,-11%
same,growth inhibition,[11]; [18],-16%
same,growth inhibition,[11]; at 50.0 µM,6.55%
same,growth inhibition,[11]; at 100.0 µM,-8%
same,growth inhibition,[12]; at 1.2 µM,-1%
same,growth inhibition,[12]; at 3.7 µM,0%
same,growth inhibition,[12]; at 11.0 µM,-2%
same,growth inhibition,[12]; at 33.0 µM,3%
same,growth inhibition,[12]; at 100.0 µM,6%
same,growth inhibition,[13]; at 1.2 µM,2%
same,growth inhibition,[13]; at 3.7 µM,5%
same,growth inhibition,[13]; at 11.0 µM,4%
same,growth inhibition,[13]; at 33.0 µM,9%
same,growth inhibition,[13]; at 100.0 µM,10%
same,growth inhibition,[14]; [17],-25%
same,growth inhibition,[14]; [18],-8%
same,growth inhibition,[14]; at 50.0 µM,55.6%
same,growth inhibition,[15]; at 1.2 µM,11%
same,growth inhibition,[15]; at 3.7 µM,8%
same,growth inhibition,[15]; at 11.0 µM,21%
same,growth inhibition,[15]; at 33.0 µM,29%
same,growth inhibition,[15]; at 100.0 µM,30%
CCOC(=N)c1ccc(O)c(OC)c1,growth inhibition,[1]; at 1.2 µM,-1%
same,growth inhibition,[1]; at 3.7 µM,0%
same,growth inhibition,[1]; at 11.0 µM,0%
same,growth inhibition,[1]; at 33.0 µM,0%
same,growth inhibition,[1]; at 100.0 µM,-2%
same,growth inhibition,[2]; at 1.2 µM,-3%
same,growth inhibition,[2]; at 3.7 µM,-2%
same,growth inhibition,[2]; at 11.0 µM,-3%
same,growth inhibition,[2]; at 33.0 µM,-1%
same,growth inhibition,[2]; at 100.0 µM,-3%
same,growth inhibition,[3]; at 1.2 µM,-3%
same,growth inhibition,[3]; at 3.7 µM,-4%
same,growth inhibition,[3]; at 11.0 µM,-6%
same,growth inhibition,[3]; at 33.0 µM,-3%
same,growth inhibition,[3]; at 100.0 µM,1%
same,growth inhibition,[4]; at 1.2 µM,-2%
same,growth inhibition,[4]; at 3.7 µM,-1%
same,growth inhibition,[4]; at 11.0 µM,-2%
same,growth inhibition,[4]; at 33.0 µM,-2%
same,growth inhibition,[4]; at 100.0 µM,-2%
same,growth inhibition,[5]; at 1.2 µM,-1%
same,growth inhibition,[5]; at 3.7 µM,16%
same,growth inhibition,[5]; [17],-2%
same,growth inhibition,[5]; at 11.0 µM,11%
same,growth inhibition,[5]; at 33.0 µM,-1%
same,growth inhibition,[5]; [18],-4%
same,growth inhibition,[5]; at 50.0 µM,2%
same,growth inhibition,[5]; at 100.0 µM,2%
same,growth inhibition,[6]; at 1.2 µM,0%
same,growth inhibition,[6]; at 3.7 µM,2%
same,growth inhibition,[6]; [17],-42%
same,growth inhibition,[6]; at 11.0 µM,2%
same,growth inhibition,[6]; at 33.0 µM,3%
same,growth inhibition,[6]; [18],-3%
same,growth inhibition,[6]; at 50.0 µM,-9%
same,growth inhibition,[6]; at 100.0 µM,2%
same,growth inhibition,[7]; at 1.2 µM,-2%
same,growth inhibition,[7]; at 3.7 µM,-6%
same,growth inhibition,[7]; at 11.0 µM,-19%
same,growth inhibition,[7]; at 33.0 µM,-4%
same,growth inhibition,[7]; at 100.0 µM,-1%
same,growth inhibition,[8]; [17],0%
same,growth inhibition,[8]; [18],-4%
same,growth inhibition,[8]; at 50.0 µM,-2.6%
same,growth inhibition,[10]; [17],2%
same,growth inhibition,[10]; [18],0%
same,growth inhibition,[10]; at 50.0 µM,-39.2%
same,growth inhibition,[11]; at 1.2 µM,7%
same,growth inhibition,[11]; at 3.7 µM,17%
same,growth inhibition,[11]; [17],30%
same,growth inhibition,[11]; at 11.0 µM,48%
same,growth inhibition,[11]; at 33.0 µM,66%
same,growth inhibition,[11]; [18],83% (active)
same,growth inhibition,[11]; at 50.0 µM,86.6% (active)
same,growth inhibition,[11]; at 100.0 µM,79% (active)
same,growth inhibition,[16]; at 1.2 µM,-3%
same,growth inhibition,[16]; at 3.7 µM,6%
same,growth inhibition,[16]; at 11.0 µM,-3%
same,growth inhibition,[16]; at 33.0 µM,-1%
same,growth inhibition,[16]; at 100.0 µM,-2%
same,growth inhibition,[13]; at 1.2 µM,-3%
same,growth inhibition,[13]; at 3.7 µM,-5%
same,growth inhibition,[13]; at 11.0 µM,-4%
same,growth inhibition,[13]; at 33.0 µM,-3%
same,growth inhibition,[13]; at 100.0 µM,3%
same,growth inhibition,[14]; [17],-1%
same,growth inhibition,[14]; [18],-3%
same,growth inhibition,[14]; at 50.0 µM,17.4%
